The structures appear in SMILES notation. Calls of active or inactive are those of the source.

We go through five compounds from PubChem BioAssay.

Assay [1] can be described thus: small molecules captured by biotinylated probe aFSTL3 – biochemical, small-molecule microarray, fluorescence 635/667, stem cell growth factor project, primary screen (AID 1064).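 Note: measures binding of the biotinylated anti-FSTL3 antibody to printed compounds.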 As to conditions: higher = more signal.
A short description of assay [2]: binders from COS7 lysate, DM2A8 probe, primary screen, torsin A project, cell lysate, small-molecule microarray, fluorescence 635/667 (AID 1065). As to conditions: higher = more signal, COS7 lysate expressing mutant human TOR1A.
The nature of assay [3]: small molecules captured by biotinylated probe aFGF2 – biochemical, small-molecule microarray, fluorescence 635/667, stem cell growth factor project, primary screen (AID 1067).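 Note: measures binding of biotinylated aFGF2 protein to printed compounds on slides; z-score merges feature fluorescence and signal-to-noise across triplicate slides.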 As to conditions: higher = more signal.
Assay [4] in a line: small molecules captured by biotinylated probe aFGF10 – biochemical, small-molecule microarray, fluorescence 635/667, stem cell growth factor project, primary screen (AID 1071).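 Note: score merges 667 nm spot intensity and signal to noise from triplicate slides.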 As to conditions: higher = more signal.
Assay [5] addresses Neurogenic locus notch homolog protein 2 (Homo sapiens) (UniProt Q04721). The assay can be described thus: small molecules binding Notch2 protein – biochemical, small-molecule microarray, 635 nm fluorescence, stem cell growth factors, primary screen (AID 1073). As to conditions: higher = more signal.
Assay [6] concerns the target Pro-neuregulin-1, membrane-bound isoform (Homo sapiens) (UniProt Q02297). The assay can be described thus: small molecules binding neuregulin-1 protein – biochemical, small-molecule microarray, fluorescence 635/667, psychiatric disease protein project, primary screen (AID 1075).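 Note: score combines 667 nm spot fluorescence with signal to noise.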 As to conditions: NRG1 binding, 635 nm fluorescence, higher = more signal.
Assay [7] concerns Neuregulin-1 EGF-like domain. The assay can be described thus: small molecules binding NRG1 EGF domain – biochemical, small-molecule microarray, 635 nm fluorescence, primary screen (AID 1081).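 Note: binding of the protein to compounds printed on small-molecule microarray slides.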 As to conditions: higher = more signal.
A short description of assay [8]: FRG1 expression reporter modulators in myotubes – cell-based, C2C12 myotubes, firefly/Renilla luciferase, luminescence, FRG1 inhibition for FSHD, primary screen (AID 1084). As to conditions: FRG1 promoter luciferase, higher = more signal, called active from +8 up or from −8 down.
The nature of assay [9]: small molecules captured by biotinylated probe aFST – biochemical, small-molecule microarray, fluorescence 635/667, stem cell growth factor project, primary screen (AID 1086).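 Note: score merges 667 nm fluorescence with signal-to-noise of each printed compound spot.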 As to conditions: higher = more signal.
The nature of assay [10]: binders of probe aHhip on microarray, primary screen, stem cell growth factor project, biochemical, small-molecule microarray, fluorescence 635/667 (AID 1087).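 Note: score merges spot fluorescence at 667nm with spot signal to noise ratio.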 As to conditions: higher = more signal.
Assay [11] concerns PRMT1 (protein arginine N-methyltransferase 1). Nature of the assay: small molecules binding arginine methyltransferase PRMT1 – biochemical, small-molecule microarray, 635 nm fluorescence, primary screen (AID 1088).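 Note: binding of Prmt1 protein to compounds spotted on small-molecule microarray slides.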 As to conditions: higher = more signal.
Assay [12] can be described thus: growth effects on S. cerevisiae YJM789 – YJM789 clinical isolate, OD600, 24 h, basal, primary screen (AID 1089).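 Note: growth of clinical yeast isolate S. cerevisiae YJM 789 seeded 1000 cells per well; test concentration not given here.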 As to conditions: higher = more signal, called active from +8 up or from −8 down.
Assay [13] is described as follows: S. pombe growth modifiers, basal conditions – strain 972, OD600, 24 h, no modulator, primary screen (AID 1090).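 Note: basal condition with compound alone and no growth modifier present; test concentration not given here.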 As to conditions: S. pombe 972 growth, higher = more signal, called active from +8 up or from −8 down.
Assay [14] can be described thus: budding yeast growth modifiers under rapamycin – strain BY4716, OD600, 96 h, primary screen (AID 1091). Note: test concentration not given here. As to conditions: S. cerevisiae BY4716 + rapamycin, higher = more signal, called active from +8 up or from −8 down.
In assay [15] the target is Torsin-1A-interacting protein 2 (Homo sapiens) (UniProt Q8NFQ8). Nature of the assay: small molecules binding lysate-expressed LULL1 – cell lysate, human LULL1 lysate, 635/667 nm fluorescence, primary screen (AID 1092).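 Note: probe is lysate of COS7 cells overexpressing human LULL1; score merges per-feature 667 nm fluorescence with signal-to-noise.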 As to conditions: small-molecule microarray, hLULL1 lysate binding, 635 nm fluorescence; higher = more signal.
The nature of assay [16]: optical density change of DRC41 E. coli – strain DRC41, OD650, 24 h, E. coli filamentation project, primary screen (AID 1093).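 Note: MC1000 strain lacking acrAB efflux and sulA so SOS filamentation is blocked; test concentration not given here.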 As to conditions: E. coli DRC41 growth, higher = more signal, called active from +8 up or from −8 down.
A short description of assay [17]: probe aLefty2 binding to arrayed compounds – biochemical, biotinylated probe, 635/667 nm fluorescence, primary screen (AID 1094).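 Note: score merges spot fluorescence near 667 nm with spot signal-to-noise ratio.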 As to conditions: small-molecule microarray, higher = more signal.
Assay [18] has as its system Noggin (protein binding on small-molecule microarray). The assay can be described thus: small molecules binding Noggin protein – biochemical, 635/667 nm fluorescence, primary screen (AID 1095).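 Note: score merges 667 nm feature fluorescence with signal to noise over triplicate slides.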 As to conditions: 635 nm fluorescence, higher = more signal.
Assay [19] deals with Neurogenic locus notch homolog protein 3 (Homo sapiens) (UniProt Q9UM47). The assay can be described thus: small molecules binding NOTCH3 protein – biochemical, 635/667 nm fluorescence, primary screen (AID 1096). As to conditions: small-molecule microarray, 635 nm fluorescence, higher = more signal.
Assay [20] is described as follows: probe aEGFR binding to arrayed compounds – biochemical, biotinylated probe, 635/667 nm fluorescence, primary screen (AID 1097).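 Note: probe is a biotinylated anti-EGFR antibody binding compounds printed on slides; score combines fluorescence near 667 nm and signal to noise of each spot.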 As to conditions: small-molecule microarray, higher = more signal.

Chain of Neurogenic locus notch homolog protein 3 (Homo sapiens) (Q9UM47 whole entry, looked up): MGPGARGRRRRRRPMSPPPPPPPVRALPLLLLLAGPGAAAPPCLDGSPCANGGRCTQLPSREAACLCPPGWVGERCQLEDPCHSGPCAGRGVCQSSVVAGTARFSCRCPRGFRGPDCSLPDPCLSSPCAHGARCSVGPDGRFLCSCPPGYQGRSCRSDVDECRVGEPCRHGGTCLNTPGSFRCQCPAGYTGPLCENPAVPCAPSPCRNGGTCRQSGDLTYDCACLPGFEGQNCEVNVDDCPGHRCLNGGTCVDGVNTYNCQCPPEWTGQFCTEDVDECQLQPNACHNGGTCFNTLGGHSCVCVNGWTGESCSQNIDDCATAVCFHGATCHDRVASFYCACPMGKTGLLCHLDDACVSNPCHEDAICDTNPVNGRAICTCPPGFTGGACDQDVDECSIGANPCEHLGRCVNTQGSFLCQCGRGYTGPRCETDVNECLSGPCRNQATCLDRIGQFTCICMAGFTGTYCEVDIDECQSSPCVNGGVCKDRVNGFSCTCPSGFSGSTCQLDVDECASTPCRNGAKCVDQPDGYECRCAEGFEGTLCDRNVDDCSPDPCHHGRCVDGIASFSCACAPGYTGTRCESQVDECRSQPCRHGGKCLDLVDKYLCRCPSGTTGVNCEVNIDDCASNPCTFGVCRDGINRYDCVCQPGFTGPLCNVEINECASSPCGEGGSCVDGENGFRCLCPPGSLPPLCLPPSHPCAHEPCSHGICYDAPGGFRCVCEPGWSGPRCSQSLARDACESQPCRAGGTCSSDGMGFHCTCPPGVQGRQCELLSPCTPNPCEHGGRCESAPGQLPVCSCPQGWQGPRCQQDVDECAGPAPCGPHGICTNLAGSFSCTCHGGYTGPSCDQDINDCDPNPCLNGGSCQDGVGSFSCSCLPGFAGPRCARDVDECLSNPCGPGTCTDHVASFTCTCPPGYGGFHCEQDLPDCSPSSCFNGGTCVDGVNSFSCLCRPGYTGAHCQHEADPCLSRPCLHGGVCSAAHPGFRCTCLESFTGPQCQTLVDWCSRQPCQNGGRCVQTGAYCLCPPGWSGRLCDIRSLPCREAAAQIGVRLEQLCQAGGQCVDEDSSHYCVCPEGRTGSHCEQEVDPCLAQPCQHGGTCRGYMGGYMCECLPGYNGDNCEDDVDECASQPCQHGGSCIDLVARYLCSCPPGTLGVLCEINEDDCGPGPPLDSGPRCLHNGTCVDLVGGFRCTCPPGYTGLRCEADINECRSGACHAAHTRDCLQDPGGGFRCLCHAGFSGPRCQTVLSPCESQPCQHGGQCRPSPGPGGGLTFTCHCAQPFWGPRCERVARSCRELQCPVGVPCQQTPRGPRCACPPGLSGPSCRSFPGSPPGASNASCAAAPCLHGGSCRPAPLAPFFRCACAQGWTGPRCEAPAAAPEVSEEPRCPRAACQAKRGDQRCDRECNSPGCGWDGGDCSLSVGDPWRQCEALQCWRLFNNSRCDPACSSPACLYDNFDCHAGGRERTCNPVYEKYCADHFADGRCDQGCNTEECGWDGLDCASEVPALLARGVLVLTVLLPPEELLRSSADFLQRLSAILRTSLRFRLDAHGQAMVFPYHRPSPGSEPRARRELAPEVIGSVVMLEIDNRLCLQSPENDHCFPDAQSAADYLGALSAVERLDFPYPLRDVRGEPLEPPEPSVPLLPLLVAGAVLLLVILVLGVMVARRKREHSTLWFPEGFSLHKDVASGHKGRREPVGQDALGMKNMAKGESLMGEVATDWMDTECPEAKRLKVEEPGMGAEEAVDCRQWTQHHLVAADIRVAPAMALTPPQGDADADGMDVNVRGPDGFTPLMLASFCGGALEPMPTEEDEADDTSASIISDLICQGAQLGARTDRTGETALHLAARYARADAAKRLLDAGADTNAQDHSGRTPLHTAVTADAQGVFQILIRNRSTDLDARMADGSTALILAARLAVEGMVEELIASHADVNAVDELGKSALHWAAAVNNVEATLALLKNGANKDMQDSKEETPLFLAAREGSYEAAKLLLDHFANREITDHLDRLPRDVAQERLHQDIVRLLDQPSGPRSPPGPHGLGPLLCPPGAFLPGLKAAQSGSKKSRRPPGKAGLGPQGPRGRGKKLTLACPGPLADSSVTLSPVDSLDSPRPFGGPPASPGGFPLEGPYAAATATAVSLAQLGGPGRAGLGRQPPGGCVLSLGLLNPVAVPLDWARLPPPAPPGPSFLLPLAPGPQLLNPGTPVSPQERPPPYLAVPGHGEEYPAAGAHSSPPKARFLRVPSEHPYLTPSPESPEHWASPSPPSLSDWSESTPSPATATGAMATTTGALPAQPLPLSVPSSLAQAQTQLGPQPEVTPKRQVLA
Chain of Neurogenic locus notch homolog protein 2 (Homo sapiens) (Q04721 whole entry, looked up, canonical isoform): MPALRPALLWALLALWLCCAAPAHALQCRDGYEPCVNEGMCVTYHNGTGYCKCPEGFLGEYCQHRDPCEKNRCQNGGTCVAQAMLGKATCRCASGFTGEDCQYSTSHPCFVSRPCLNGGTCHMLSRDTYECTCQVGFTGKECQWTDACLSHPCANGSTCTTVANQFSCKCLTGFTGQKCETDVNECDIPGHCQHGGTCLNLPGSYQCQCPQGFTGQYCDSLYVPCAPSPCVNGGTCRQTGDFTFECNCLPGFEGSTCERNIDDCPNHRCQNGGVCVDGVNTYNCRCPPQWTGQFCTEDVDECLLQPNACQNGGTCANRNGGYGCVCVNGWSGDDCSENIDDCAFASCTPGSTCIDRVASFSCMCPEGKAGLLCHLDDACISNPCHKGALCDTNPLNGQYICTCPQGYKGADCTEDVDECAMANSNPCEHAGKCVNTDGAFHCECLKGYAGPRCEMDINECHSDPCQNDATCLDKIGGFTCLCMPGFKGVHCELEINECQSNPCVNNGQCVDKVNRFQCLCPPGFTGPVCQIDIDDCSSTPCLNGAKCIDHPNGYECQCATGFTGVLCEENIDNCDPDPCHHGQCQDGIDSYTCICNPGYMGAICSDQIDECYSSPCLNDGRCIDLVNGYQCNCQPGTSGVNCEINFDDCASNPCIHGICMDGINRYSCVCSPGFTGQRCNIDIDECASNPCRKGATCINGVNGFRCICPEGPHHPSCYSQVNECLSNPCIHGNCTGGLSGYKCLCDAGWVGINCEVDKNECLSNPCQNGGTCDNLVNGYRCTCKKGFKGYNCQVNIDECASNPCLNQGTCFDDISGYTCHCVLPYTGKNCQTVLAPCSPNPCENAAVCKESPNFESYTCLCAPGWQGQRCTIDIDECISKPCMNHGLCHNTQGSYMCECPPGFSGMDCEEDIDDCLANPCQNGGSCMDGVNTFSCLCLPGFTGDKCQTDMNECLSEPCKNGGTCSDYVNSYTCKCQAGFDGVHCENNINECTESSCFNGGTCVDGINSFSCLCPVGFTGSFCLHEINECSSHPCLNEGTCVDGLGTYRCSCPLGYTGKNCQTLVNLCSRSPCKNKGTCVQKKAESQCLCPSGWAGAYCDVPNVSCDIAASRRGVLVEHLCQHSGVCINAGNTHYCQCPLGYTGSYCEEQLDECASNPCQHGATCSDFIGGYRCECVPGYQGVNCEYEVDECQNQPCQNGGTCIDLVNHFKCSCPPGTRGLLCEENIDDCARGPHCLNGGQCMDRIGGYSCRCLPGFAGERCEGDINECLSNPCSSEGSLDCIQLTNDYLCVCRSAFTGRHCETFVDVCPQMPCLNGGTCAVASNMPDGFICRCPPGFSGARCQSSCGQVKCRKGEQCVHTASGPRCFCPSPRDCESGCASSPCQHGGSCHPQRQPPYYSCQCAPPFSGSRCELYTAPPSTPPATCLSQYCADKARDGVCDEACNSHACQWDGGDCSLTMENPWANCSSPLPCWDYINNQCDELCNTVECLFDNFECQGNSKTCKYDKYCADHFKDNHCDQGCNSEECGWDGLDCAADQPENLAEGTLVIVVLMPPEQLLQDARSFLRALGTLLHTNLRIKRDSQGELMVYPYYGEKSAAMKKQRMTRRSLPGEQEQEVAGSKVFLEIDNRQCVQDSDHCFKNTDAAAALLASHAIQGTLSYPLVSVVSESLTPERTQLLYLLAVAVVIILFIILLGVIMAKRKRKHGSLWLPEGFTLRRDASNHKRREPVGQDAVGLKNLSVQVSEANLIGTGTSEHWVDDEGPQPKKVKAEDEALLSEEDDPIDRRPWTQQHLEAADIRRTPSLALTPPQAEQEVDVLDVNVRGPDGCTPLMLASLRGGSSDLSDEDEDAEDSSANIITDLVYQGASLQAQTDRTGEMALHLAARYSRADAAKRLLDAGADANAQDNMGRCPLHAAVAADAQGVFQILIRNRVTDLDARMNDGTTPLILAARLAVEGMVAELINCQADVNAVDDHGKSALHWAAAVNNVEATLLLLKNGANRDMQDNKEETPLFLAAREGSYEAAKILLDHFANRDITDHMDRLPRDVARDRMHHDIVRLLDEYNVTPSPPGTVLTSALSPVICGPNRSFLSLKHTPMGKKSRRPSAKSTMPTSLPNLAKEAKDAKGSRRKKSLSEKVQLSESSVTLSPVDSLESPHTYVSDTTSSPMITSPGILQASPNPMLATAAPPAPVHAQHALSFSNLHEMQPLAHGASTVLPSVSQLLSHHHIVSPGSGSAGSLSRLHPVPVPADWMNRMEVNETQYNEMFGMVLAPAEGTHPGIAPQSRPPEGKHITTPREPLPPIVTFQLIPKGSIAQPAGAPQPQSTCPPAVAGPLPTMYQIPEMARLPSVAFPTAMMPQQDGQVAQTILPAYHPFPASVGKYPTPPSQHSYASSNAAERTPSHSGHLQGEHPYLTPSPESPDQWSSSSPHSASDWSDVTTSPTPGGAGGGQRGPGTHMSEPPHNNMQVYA

For the compound `CCOC(=O)[C@H](CC(C)C)NC(=O)CCC1CC(OC(=O)NCCc2ccc(F)cc2)CC2(CCCC(COC(=O)NCc3cccc4ccccc34)O2)O1` (stereo not given in full), the composite z-score in assay [1] was -0.249; in [2], 0.685; in assay [3], -0.195; in [4], 0.162; in assay [5], 0.401; in assay [6] it was 0.0303. The composite z-score in assay [7] was 0.76; in assay [9] it was 0.748; in assay [10] it was -0.134; in assay [11], 0.733; in [15], 2.16; in assay [17], -0.181. Besides, the figures for the composite z-score in assay [18], in [19] and in assay [20] were 0.261, -0.773 and -0.0995, respectively. The z-score in assay [8] is 1.95 (inactive); in assay [12] it was -0.175 (inactive); in [13] it was -0.421 (inactive); in [14], 0.238 (inactive); in assay [16], 0.415 (inactive).

Regarding `COC(=O)[C@H](C)NC(=O)CCC1CC(OC(=O)NCc2ccc3c(c2)OCO3)CC2(CCCC(COC(=O)NCCC(C)C)O2)O1` (stereo not given in full), the composite z-score in assay [1] was -0.312; in assay [2], 0.255; in assay [3], -0.0837; in assay [4], 0.338; in assay [5], 0.821; in assay [6], 1.14. Further, the composite z-score in [7] was 0.808; in [9] it was 0.0929; in assay [10] it was -0.318; in [11], 1.55; in [15] it was 2.28; in assay [17] it was -0.166. The composite z-score in assay [18] is 0.501; in assay [19], 0.437; in assay [20] it was -0.0858. For the same compound, the z-score in assay [8] was 1.52 (inactive); in [12], -0.916 (inactive); in assay [13], -0.031 (inactive); in assay [14], -1.24 (inactive); in [16] it was 0.861 (inactive).

With `O=C1[C@H]2CCn3c(=O)n(Cc4cc5c(cc4Cl)OCO5)c(=O)n3[C@H]2[C@H](O)[C@@H]2O[C@H]12`, the composite z-score in assay [1] is 1.24; in assay [2], -0.0222; in [3] it was -0.162; in [4], -0.244; in assay [5], -0.382; in [6] it was -0.156. In addition, the composite z-score is 0.801 in [7]; -0.332 in [9]; 0.0156 in assay [10]; -0.0582 in assay [11]; -0.297 in assay [15]; -0.255 in [17]. The composite z-score is 0.27 in [18], -0.802 in assay [19] and -0.173 in assay [20]. In addition, the z-score in [8] is -0.162 (inactive); in assay [12], 0.821 (inactive); in assay [13], -0.315 (inactive); in [14] it was -0.224 (inactive); in assay [16], 0.662 (inactive).

Turning to `CC(CCN1CCCCc2nc(C)c(C)cc21)=NO[C@H](C)c1cn([C@@H]2COC[C@H]2O)nn1`, the composite z-score is -0.565 in assay [1]; 2.25 in [2]; -0.126 in assay [3]; 0.517 in [4]; 1.11 in assay [5]; 0.172 in assay [6]. Moreover, the composite z-score is 1.18 in assay [7]; 0.462 in assay [9]; -0.0772 in [10]; 1.19 in assay [11]; 0.967 in [15]; 0.0636 in assay [17]. The composite z-score worked out at 1.51 in assay [18], 0.486 in assay [19] and 0.267 in assay [20]. The z-score is 0.227 (inactive) in assay [8]; 0.565 (inactive) in [12]; 1.07 (inactive) in assay [13]; 0.601 (inactive) in assay [14]; 0.681 (inactive) in assay [16].

With `CCCNC(=O)OC[C@H]1O[C@H](CCON=C2c3cc(OC)ccc3O[C@H](c3cccc(OC)c3)[C@H]2O)C=C[C@@H]1Oc1ccc(OC)cc1`, the composite z-score in assay [1] is -0.231; in assay [2], 0.768; in [3], -0.0647; in assay [4], 0.884; in assay [5], 1.17; in [6] it was 0.64. The composite z-score in assay [7] was 0.93; in [9], 0.167; in assay [10], -0.0237; in assay [11] it was 0.799; in assay [15], 0.972; in assay [17], 0.451. Besides, the composite z-score amounted to 0.716 in assay [18], 0.468 in assay [19] and 0.0897 in [20]. Moreover, the z-score is 0.446 (inactive) in assay [8]; -0.409 (inactive) in assay [12]; 0.464 (inactive) in assay [13]; 0.479 (inactive) in [14]; 0.8 (inactive) in assay [16].
